Source: PubChem BioAssay (NCATS)
Records with an inconclusive call do not appear. Entries that show only a call come without a potency. The source made the active and inactive calls. Calls follow the shape of the dose curve; as a rule, active = well fitted activation curve with a large enough effect; inconclusive = small, poorly fitted or top-dose-only effect, or effect the other way; inactive = flat fitted curve, though single readings scatter.
Potency is read from the fitted curve at half-maximal effect.

Assay: qHTS Assay for Identification of Small Molecule Agonists for Thrombopoietin (TPO) Signaling Pathway (AID 917)
Conditions: TPO signaling pathway reporter cells, agonist qHTS, stimulated with TPO at its EC50; series mostly up to 38.5 µM
Method in brief: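 Luminescence from a Glycoprotein IIb promoter–driven luciferase reporter served as read-out in murine Ba/F3 cells carrying the human TPO receptor. Cells, deprived of IL-3 overnight, received compounds with 26 pM TPO and were incubated 24 hrs at 37 C.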
For `Cc1cc(C(C)(C)C)c(O)c(C)c1CC1=NCCN1`, the Potency was “inactive”.
In the case of `NCCCCCC(=O)O`, the Potency was “inactive”.
For `O=C(C1CCCCC1)N1CC(=O)N2CCc3ccccc3C2C1` (stereo not drawn), the Potency was “inactive”.
In the case of `CCc1cccc2c3c([nH]c12)C(CC)(CC(=O)O)OCC3` (stereo not drawn), the Potency was “inactive”.
In the case of `CN(C)c1nc(N(C)C)nc(N(C)C)n1`, the Potency was “inactive”.
In the case of `NC(=O)NO`, the Potency was “inactive”.
With `O=c1c(O)c(-c2ccc(O)c(O)c2)oc2cc(O)cc(O)c12` the Potency was “inactive”.
With `CN1CCN(C2=Nc3cc(Cl)ccc3Nc3ccccc32)CC1` the Potency was “inactive”.
In the case of `Cc1cc(C(C)(C)C)cc(C)c1CC1=NCCN1`, the Potency was “inactive”.
In the case of `CCOC(=O)C(C)(C)Oc1ccc(Cl)cc1`, the Potency was “inactive”.
For `COc1ccc(C2CNC(=O)C2)cc1OC1CCCC1` (stereo not drawn), the Potency was “inactive”.
In the case of `C[C@](N)(Cc1ccc(O)c(O)c1)C(=O)O`, the Potency was “inactive”.
With `Cn1cnc2c1c(=O)[nH]c(=O)n2C` the Potency was “inactive”.
In the case of `CN(Cc1cnc2nc(N)nc(N)c2n1)c1ccc(C(=O)N[C@@H](CCC(=O)O)C(=O)O)cc1`, the Potency was “inactive”.
In the case of `NC12CC3CC(CC(C3)C1)C2`, the Potency was “inactive”.
In the case of `CC(C)Cc1ccc(C(C)C(=O)O)cc1` (stereo not drawn), the Potency was “inactive”.
With `CN1CCC(=C2c3ccccc3CC(=O)c3sccc32)CC1` the Potency was “inactive”.
For `Cn1ccc2cc3c(cc21)CCN3C(=O)Nc1cccnc1`, the Potency was 1000 nM (active).
In the case of `Cc1ccccc1N1C(=O)c2cc(S(N)(=O)=O)c(Cl)cc2NC1C` (stereo not drawn), the Potency was “inactive”.
For `Nc1nnc(-c2cccc(Cl)c2Cl)c(N)n1`, the Potency was “inactive”.
In the case of `COc1nc(C)nc(Cl)c1NC1=NCCN1`, the Potency was “inactive”.
In the case of `O=C(c1ccc(F)cc1)C1CCN(CCn2c(=O)[nH]c3ccccc3c2=O)CC1`, the Potency was “inactive”.
In the case of `NCCc1cnc[nH]1`, the Potency was “inactive”.
